Source: PubChem BioAssay
An excerpt weighted towards active compounds, which were near 10% of everything screened.
Pf growth 96h: P. falciparum growth inhibition at 96 hour, primary screen for plastid delayed-death inhibitors; P. falciparum luciferase reporter growth, 96 h; Potency, µM (doses to about 28.7 µM), for inactives: top-dose activity change, negative = inhibition, most hits filed as inhibitors; hit rate 6.9% among 320,000; AID 504834; active = well fitted inhibition curve with a large enough effect; inconclusive = small, poorly fitted or top-dose-only effect, or another doubt; inactive = no such curve, though single readings can be large or run the other way; note: % is set by controls: 0 for no effect and ±100 for the full control effect
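P. falciparum expressing integrated firefly luciferase grown in erythrocytes (2% hematocrit, 0.05% parasitemia final) with compounds for 96 hours at 37 C, 5% CO2. Growth inhibition read as loss of luminescence after adding luciferase detection reagent.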
NS1 inh: influenza NS1 inhibition | Potency, µM (doses to about 46.1 µM), inactives show at the top dose activity, positive = more growth | hit rate 0.4% among 270,000 | AID 2326; note: actives are rising curves; nearly all actives have a fitted effect of over 50% in size
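A cell-based growth assay was used: compounds that relieve NS1-induced slow growth of budding yeast raise OD600. Assay medium was yeast nitrogen base with ammonium sulphate and -URA supplement, pH 6.0, with 2% galactose.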
SARS PLpro yeast: inhibitors of SARS-CoV papain-like protease in yeast; hit rate 0.19% among 330,000; Potency, µM (titrated, usually from 32.9 µM), for the others: top-dose activity, positive = growth rescue, most hits filed as activators; S. cerevisiae expressing SARS-CoV PLpro, growth rescue; note: 0% is about no effect; nearly all actives have a fitted effect of over 55% in size
Pf growth 48h: P. falciparum growth inhibition at 48 hours (one generation) | Potency, µM (titrated, usually from 28.7 µM), for the others: at the top dose activity change, negative = inhibition, most hits filed as inhibitors | P. falciparum luciferase growth in erythrocytes, 48 h | hit rate 5.9% among 310,000 | AID 504832; active = well fitted inhibition curve with a large enough effect; inconclusive = small, poorly fitted or top-dose-only effect, or another doubt; inactive = no such curve, though single readings can be large or run the other way; note: % is set by controls: 0 for no effect and ±100 for the full control effect
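Luciferase-expressing P. falciparum in infected erythrocytes (2% hematocrit, 0.1% parasitemia final) in RPMI 1640/0.5% Albumax were exposed to compound for 48 hours at 37 C, 5% CO2; growth read as luminescence.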
* hit, by the source's call; [ ] = another dose, or the depositor's remark. Unless noted, calls come from the whole dose curve. Potency is the fitted concentration of half-maximal effect.

What do the screens show for `CCOC(=O)C(C)NC(=O)c1cn(-c2ccc(OC)cc2)c(=O)c2ccccc12` (configuration not stated)?
Pf growth 96h: 181%; NS1 inh: 1%; SARS PLpro yeast: -2%; Pf growth 48h: -23%

Results for CC(C)NS(=O)(=O)c1ccc(OCC(=O)Nc2ccc3c(c2)OCO3)cc1 ?
Pf growth 96h: 47%; SARS PLpro yeast: 0%; Pf growth 48h: 2%

What do the screens show for `O=C(NCCCN1CCCC(O)C1)c1cc(COc2ccc(F)cc2F)on1` (configuration not stated)?
Pf growth 96h: -26%; NS1 inh: 2%; SARS PLpro yeast: 0%; Pf growth 48h: 24%

What do the screens show for `Cc1ccc(-c2[nH]c(-c3ccc(Cl)cc3)nc2SCC(=O)NCC2CCCO2)cc1` (configuration not stated)?
Pf growth 96h: 9.3µM*; NS1 inh: 12%; SARS PLpro yeast: 9%; Pf growth 48h: inconclusive

Results for O=C(NC1CCc2ccccc21)c1cc(COc2ccc(F)cc2F)on1 (configuration not stated) ?
Pf growth 96h: 0%; NS1 inh: 2%; SARS PLpro yeast: 0%; Pf growth 48h: 30%

Results for Cc1cc(C)n2nc(C(=O)OCC(=O)c3ccc(F)cc3)nc2n1 ?
Pf growth 96h: -3%; SARS PLpro yeast: 0%; Pf growth 48h: -14%

Results for O=C(NCC(O)c1ccccc1)c1ccc(Cl)c(S(=O)(=O)N2CCCC2)c1 (configuration not stated) ?
Pf growth 96h: inconclusive; SARS PLpro yeast: -1%; Pf growth 48h: 9.3µM*

What do the screens show for `NC(=O)NC(=O)COC(=O)[C@H](Cc1ccccc1)NC(=O)c1cccs1`?
Pf growth 96h: -4%; SARS PLpro yeast: 0%; Pf growth 48h: inconclusive

Results for Cc1nn2c(Nc3ccc(F)cc3)c3c(nc2c1-c1ccccc1)CCC3 ?
Pf growth 96h: inconclusive; NS1 inh: 0%; SARS PLpro yeast: 11%; Pf growth 48h: inconclusive

Results for Cc1[nH]nc2c1C1(C(=O)N(Cc3ccc(Cl)cc3)c3ccccc31)C(C#N)=C(N)O2 (configuration not stated) ?
Pf growth 96h: 34%; NS1 inh: -54%; SARS PLpro yeast: -2%; Pf growth 48h: 13µM*

What do the screens show for `CCOC(=O)C1=C(Nc2ccc(Cl)cc2)OCC1=O`?
Pf growth 96h: 2.6µM*; NS1 inh: -6%; SARS PLpro yeast: -1%; Pf growth 48h: 12µM*

Results for COc1cc(S(=O)(=O)Nc2ccccc2)ccc1N=Cc1c(C)[nH]n(-c2ccc(C)cc2)c1=O ?
Pf growth 96h: 24%; NS1 inh: 8%; SARS PLpro yeast: -12%; Pf growth 48h: -19%

How did COc1ccc(C2/C=C\CN(S(=O)(=O)c3ccc(-c4ccccc4)cc3)CC(=O)N2Cc2ccc(F)cc2)cc1 (configuration not stated) do in these assays?
Pf growth 96h: 4.7µM*; NS1 inh: 7%; SARS PLpro yeast: -5%; Pf growth 48h: 12µM*

How did CCN1CCN(c2cc(C)c3cc(NC(=O)c4ccc(C)c(C)c4)ccc3n2)CC1 do in these assays?
Pf growth 96h: inconclusive; NS1 inh: 3%; SARS PLpro yeast: 0%; Pf growth 48h: 2.1µM*

What do the screens show for `O=C1CC(c2ccco2)CC2=C1C1c3ccccc3C(=O)N1c1ccccc1N2` (configuration not stated)?
Pf growth 96h: 28%; NS1 inh: 7%[9.22 µM]; SARS PLpro yeast: 1%; Pf growth 48h: inconclusive

Results for O=C(O)[C@H](Cc1ccc(O)c([N+](=O)[O-])c1)N1C(=O)c2ccccc2C1=O ?
NS1 inh: -8%

What do the screens show for `O=C(CSc1nnc(CNC(=O)c2ccco2)o1)c1ccccc1`?
Pf growth 96h: 4.1µM*; NS1 inh: -8%; SARS PLpro yeast: -4%

How did O=C(CCC(=O)N1CCN(Cc2ccccc2)CC1)Nc1nnc(C2CCCCC2)s1 do in these assays?
Pf growth 96h: inconclusive; NS1 inh: -6%; SARS PLpro yeast: -2%; Pf growth 48h: -30%

How did O=[N+]([O-])c1ccc(Sc2ccccn2)nc1 do in these assays?
Pf growth 96h: 8.3µM*; NS1 inh: 2%; SARS PLpro yeast: 0%; Pf growth 48h: inconclusive
